High-throughput results (PubChem BioAssay)
IL1B secr inh = inhibitors of inflammasome signaling (IL-1 beta secretion); THP-1 LPS/ATP IL-1B secretion, AlphaLISA, 16 h; hits give low values; activity change, % at 57.5 µM; 4.7% of 360,000 active; in the data active = activity change below about -50%; inconclusive = mostly about -30% to -49%
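Secreted IL-1B measured by AlphaLISA bead assay after 16 h compound exposure of THP-1 cells; compounds (final up to 57.5 uM) added 1 h before LPS (250 ng/mL) and ATP (1.25 mM) stimulation; lower signal means less secretion.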
TDP1 cell noCPT = qHTS for Inhibitors of human tyrosyl-DNA phosphodiesterase 1 (TDP1): qHTS in cells in absence of CPT. Potency, µM (doses to about 46.2 µM), most hits filed as inhibitors. AID 686978, 2013. 15% of 420,000 active. DT40 Tdp1-/- hTDP1 cells, no CPT, ATP luminescence, 48 h; also: nearly all actives have a fitted effect of over 55% in size
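Cells were dispensed at 400 per well, compounds added by pin tool, plates incubated ≥48 hr at 37 °C, then CellTiter-Glo added for 30 min at room temperature before luminescence reading. Line: DT40 Tdp1-/- complemented with hTDP1; camptothecin omitted.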
TGFb SMAD3 inh = TGF-b pathway inhibition; HepG2 CAGA-GFP TGF-b/SMAD3 reporter, GFP fluorescence, 18 h; TGF-beta stimulated, 500 pg/mL final; Potency, µM (doses to about 46.1 µM), actives largely listed as inhibitors; 1.2% of 410,000 active; AID 588855; also: nearly all actives have a fitted effect of over 65% in size
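Cell-based qHTS in HEPG2 carrying a CAGA-GFP Smad reporter; compounds added before 500 pg/mL final TGF-beta, 18 h incubation at 37 degrees C, GFP fluorescence quantified per cell by imaging cytometry.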
HepG2 viability = kills HepG2 cells in TGF-b inhibitor counter-screen. HepG2 CAGA-GFP viability, ATP luminescence, 18 h. Potency, µM (doses to about 46.1 µM), actives largely listed as cytotoxic. 0.76% of 410,000 active. AID 588856
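HepG2 CAGA-GFP cells (1000/well, DMEM with 1% FBS) received compound, then TGF-beta at 500 pg/mL final, and were incubated 18 hours at 37 degrees C. Viability was read by CellTiter-Glo luminescence. Media-only wells were set as complete cell-killing and DMSO as no toxicity.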
TDP1 block = inhibitors of human tyrosyl-DNA phosphodiesterase TDP1; Q9NUW8; recombinant TDP1, AlphaScreen DNA substrate cleavage; Potency, µM (doses to about 130 µM), hits mostly inhibitors; 0.28% of 350,000 active; AID 485290; also: nearly all actives have a fitted effect of over 40% in size
Target sequence (Q9NUW8 whole entry, looked up): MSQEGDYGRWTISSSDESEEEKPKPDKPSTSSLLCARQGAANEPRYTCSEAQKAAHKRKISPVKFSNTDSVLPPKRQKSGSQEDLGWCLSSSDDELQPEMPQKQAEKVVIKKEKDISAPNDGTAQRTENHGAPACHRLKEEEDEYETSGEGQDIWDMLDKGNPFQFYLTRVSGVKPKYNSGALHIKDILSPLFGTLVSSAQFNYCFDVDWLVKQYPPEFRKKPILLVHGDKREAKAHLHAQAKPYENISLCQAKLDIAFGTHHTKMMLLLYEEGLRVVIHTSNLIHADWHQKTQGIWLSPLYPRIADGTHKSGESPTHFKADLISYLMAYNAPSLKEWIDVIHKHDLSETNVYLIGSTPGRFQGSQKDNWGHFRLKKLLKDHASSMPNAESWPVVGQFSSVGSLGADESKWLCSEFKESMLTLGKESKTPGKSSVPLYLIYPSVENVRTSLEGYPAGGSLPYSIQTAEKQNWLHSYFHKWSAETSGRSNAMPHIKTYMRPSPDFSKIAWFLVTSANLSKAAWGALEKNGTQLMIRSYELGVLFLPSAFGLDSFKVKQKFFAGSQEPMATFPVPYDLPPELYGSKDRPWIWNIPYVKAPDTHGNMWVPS
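Tdp1 1 nM final; 15 min RT w/ cpd; substrate 15 nM, 5 min; beads 10 ug/ml, 10 min; AlphaScreen read. Neg ctrl: no enzyme.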
DT40 TDP1 CPT = growth inhibition of DT40 Tdp1-/-;hTDP1 cells with camptothecin (screen for TDP1 inhibitors) | chicken DT40 Tdp1-/-;hTDP1 cells + 20 nM CPT, ATP luminescence, 48 h | Potency, µM (titrated, usually from 46.2 µM), most hits filed as inhibitors | 12% of 420,000 active | AID 686979; also: nearly all actives have a fitted effect of over 55% in size
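Chicken DT40 Tdp1-/- cells complemented with human TDP1, 400 cells/well, exposed to compounds plus 20 nM camptothecin for at least 48 h at 37 C; viability read as ATP content by CellTiter-Glo luminescence.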
Numbers stand for hits; . = inactive; ? = inconclusive; / = no result shown. Shown are actives, neighbours in structure and some others; about 18% of the full set was active somewhere. Unless noted, calls follow the shape of the dose curve; as a rule, active = well fitted curve in the direction sought with a large enough effect; inconclusive = small, poorly fitted or top-dose-only effect, or another doubt; inactive = no such curve, though single readings can be large; an effect the other way counts as inactive or inconclusive.

SMILES | IL1B secr inh | TDP1 cell noCPT | TGFb SMAD3 inh | HepG2 viability | TDP1 block | DT40 TDP1 CPT
CCN(C(=O)CSc1nnc(SC)s1)c1c(N)n(Cc2ccccc2)c(=O)[nH]c1=O | . | . | . | . | . | .
Clc1ccc(-c2ccc(/C=N/Nc3cc(N4CCOCC4)nc(N4CCOCC4)n3)o2)cc1 | ? | 16µM | . | . | . | .
COc1cc(Br)cc(/C=N/NC(=O)Cc2ccccc2)c1O | . | 0.46µM | 10µM | . | / | 0.52µM
CCC(=O)N1CCc2cc(CNS(=O)(=O)c3c(C)cc(C)cc3C)ccc21 | / | 20.6µM | . | . | . | ?
COc1ccc(CCNC(=O)[C@@H](NC(=O)N2CC(=O)Nc3ccccc32)C(C)C)cc1OC | . | . | . | . | . | .
CCN1CCN(C(CNS(=O)(=O)c2ccccc2)c2ccccc2)CC1 (configuration not stated) | . | . | . | . | . | .
CCOC(=O)c1ccc(NC(=O)CCc2nc(-c3ccccc3)no2)cc1 | . | 29µM | . | . | . | 18µM
COc1cc(OC)c(NC(=O)C2CCN(S(=O)(=O)c3c(C)noc3/C=C/c3c(C)cc(C)cc3C)CC2)cc1Cl | / | . | . | . | . | .
Cc1nc(-c2ccccc2)nc(Cl)c1Cl | . | . | . | . | . | .
O=C(Nc1cccc(NC(=O)C2CC3CCCC(C2)C3=O)n1)C1CC2CCCC(C1)C2=O (configuration not stated) | . | 18.4µM | ? | . | . | ?
COCC(=O)N(Cc1ccc(OC)cc1)Cc1nc2ccccc2c(=O)[nH]1 | . | . | . | . | . | .
O=C(C[C@H]1C/C=C\C[C@@H](Cc2ccc(F)cc2)C(=O)OC[C@H]2CCCN2C1=O)N[C@@H](CO)Cc1ccccc1 | . | ? | ? | . | . | ?
COCCNC(=O)C1(C)CCCN(Cc2c(C)nn(-c3ccccc3)c2C)C1 (configuration not stated) | . | . | . | . | / | .
Cc1nc2ccc(S(=O)(=O)CCC(=O)Nc3ccc(Cl)cc3)cc2s1 | / | . | / | . | . | .
Cn1c(CC(=O)NNC(=O)c2cccnc2)nc2ccccc21 | . | . | . | . | . | .
O=c1cc(Br)c(O)c(Br)cc1Br | ? | 18.4µM | . | . | / | ?
CCCCOc1ccc(CNC(=O)c2ccc(NC(=O)N3CCCCc4ccccc43)cc2)cc1 | / | 26µM | . | . | . | 18µM
COc1ccc(C2C(C#N)=C(N)N(N(C)C)C3=C2C(=O)CC(C)(C)C3)cc1 (configuration not stated) | . | . | . | . | / | .
CCOC(=O)c1c(S(=O)(=O)N2CCc3ccccc32)c(C)n(C)c1C | . | ? | . | . | . | 23.1µM
Fc1ccc(Br)cc1C1C=C(c2ccc(Br)s2)Nc2ncnn21 (configuration not stated) | . | 0.65µM | . | . | . | 0.92µM
COc1ccc(-c2n[nH]c(=S)n2-c2ccccc2C)cc1 | . | . | . | . | / | .
COc1ccccc1C(=O)NCCC(=O)OCC(=O)Nc1ccc(S(N)(=O)=O)cc1 | . | . | . | . | . | .
CN(C)C1(CNC(=O)COc2ccc([N+](=O)[O-])cc2)CCCCC1 | / | . | . | . | . | .
COc1cccc(C2=NOC(C(=O)NCc3ccccc3)C2)c1 (configuration not stated) | . | 4.6µM | . | . | . | 5.2µM
c1ccc(Cn2nnnc2C(c2cccnc2)N2CCN(c3ccccc3)CC2)cc1 (configuration not stated) | . | 23µM | . | . | . | 21µM
SMILES | IL1B secr inh | TDP1 cell noCPT | TGFb SMAD3 inh | HepG2 viability | TDP1 block | DT40 TDP1 CPT
CC(C)NC(=O)CCSc1nc(-c2ccc3c(c2)OCO3)cc(C(F)(F)F)n1 | / | 8.2µM | . | . | . | 13µM
CN(C)c1ccc(/C=C2\C=Cc3ccccc32)c(Cl)c1 | / | 13µM | . | . | / | ?
O=C(Nc1ccc(NC(=S)NC(=O)c2ccccc2Cl)cc1)c1cccc(Cl)c1 | . | 16.4µM | . | . | / | 18.4µM
Cc1ccc(Nc2nc(N)nc(N)c2N=O)cc1C | . | ? | . | . | / | ?
CC1(C)CC(=O)C=C(C#CC2(O)CCCCC2)C1 | -108 | 5.2µM | ? | 10µM | / | 7.3µM
Cc1ccc(C(C[N+](=O)[O-])c2c(-c3ccccc3O)[nH][nH]c2=O)cc1 (configuration not stated) | -102 | 2.9µM | ? | 7.9µM | . | 3.3µM
CCOc1ccc(C(C)=O)cc1COc1ccc(-n2cnnn2)cc1 | -57.1 | ? | ? | . | . | .
CN(C)CCCN(C(=O)c1ccc(Br)s1)c1nc2ccc(F)cc2s1 | / | ? | . | . | . | ?
Cc1ccc2cc3c(NC(=O)c4ccco4)nn(C)c3nc2c1 | . | ? | . | . | . | .
CSc1ccc(Cn2c(C)c(C(=O)NCc3cccc(C)c3)sc2=O)cc1 | -65 | ? | . | . | / | 23µM
Cc1ccc(NC(=O)C2CCC(CNS(=O)(=O)c3cccc4nsnc34)CC2)c(Cl)c1 (configuration not stated) | / | ? | . | . | . | .
COc1ccccc1-n1c(CCC(=O)O)ccc1-c1ccccc1 | . | . | . | . | / | .
CCOc1cccc(C2c3c(oc4ccc(F)cc4c3=O)C(=O)N2CCc2ccc(OC)cc2)c1 (configuration not stated) | / | ? | . | . | . | 5.17µM
O=C(/C=C/c1ccoc1)c1ccccc1O | . | . | . | . | . | .
Cc1ccc(S(=O)(=O)N2CCC(=O)N(CCOCc3cccc(C(F)(F)F)c3)CC2)cc1 | ? | ? | ? | . | . | 15µM
Cc1ccc(-c2nnn(CC(=O)N(Cc3ccco3)C(C(=O)NC(C)(C)C)c3ccc(C)o3)n2)o1 (configuration not stated) | . | 21µM | ? | . | . | 16µM
Cc1ccc(C(=O)N2CCN(c3cccc(C)c3C)CC2)o1 | . | ? | . | . | . | 16µM
